Common to all, as to parameters: scale not given: direction of the effect not stated beside the values
Assay [1] addresses Protein translocase subunit SecA (Escherichia coli (strain K12)) (UniProt P10408). Description: Assay to Identify E. coli SecA ATPase Inhibitors. To be noted: 30 µM. The format is functional.
For assay [2], the target named is T1, Ubiquitin-activating enzyme e1, putative (Leishmania donovani (strain BPK282A1)) (UniProt E9BSI1).
T1 sequence (whole entry): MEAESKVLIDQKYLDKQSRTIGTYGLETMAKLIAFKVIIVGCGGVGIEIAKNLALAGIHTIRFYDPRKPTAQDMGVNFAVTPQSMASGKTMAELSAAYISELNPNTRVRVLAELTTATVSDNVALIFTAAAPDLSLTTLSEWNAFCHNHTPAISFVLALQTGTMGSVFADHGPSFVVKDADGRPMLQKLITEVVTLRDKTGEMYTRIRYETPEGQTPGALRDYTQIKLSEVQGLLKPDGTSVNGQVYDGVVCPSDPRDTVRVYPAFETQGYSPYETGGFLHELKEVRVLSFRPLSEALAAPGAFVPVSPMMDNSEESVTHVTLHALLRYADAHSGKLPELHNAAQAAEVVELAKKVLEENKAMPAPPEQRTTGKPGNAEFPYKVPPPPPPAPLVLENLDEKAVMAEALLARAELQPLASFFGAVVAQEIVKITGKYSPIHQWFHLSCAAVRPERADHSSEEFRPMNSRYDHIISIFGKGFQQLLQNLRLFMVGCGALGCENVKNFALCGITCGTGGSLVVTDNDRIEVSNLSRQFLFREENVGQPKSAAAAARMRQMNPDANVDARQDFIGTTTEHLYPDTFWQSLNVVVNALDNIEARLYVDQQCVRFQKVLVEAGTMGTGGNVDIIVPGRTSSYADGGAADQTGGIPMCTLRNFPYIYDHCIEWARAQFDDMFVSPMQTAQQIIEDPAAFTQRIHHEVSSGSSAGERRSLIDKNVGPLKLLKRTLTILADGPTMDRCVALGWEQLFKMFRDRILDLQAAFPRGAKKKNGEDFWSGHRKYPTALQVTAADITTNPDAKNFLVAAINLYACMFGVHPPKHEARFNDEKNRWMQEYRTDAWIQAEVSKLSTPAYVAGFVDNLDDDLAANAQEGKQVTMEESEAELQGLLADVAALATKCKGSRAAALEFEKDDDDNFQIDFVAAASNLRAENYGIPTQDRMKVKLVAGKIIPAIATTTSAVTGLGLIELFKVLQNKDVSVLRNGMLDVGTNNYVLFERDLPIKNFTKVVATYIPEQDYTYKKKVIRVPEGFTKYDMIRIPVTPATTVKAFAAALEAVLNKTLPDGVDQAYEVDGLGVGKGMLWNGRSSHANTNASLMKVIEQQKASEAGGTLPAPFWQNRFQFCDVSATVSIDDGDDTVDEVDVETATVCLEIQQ
As to the kind of experiment: Leishmania donovani Ubiquitin Activating Enzyme (LdE1). It is filed as functional. The following applies: 30 µM.

Assay [3] deals with AMP-activated protein kinase, AMPK (Homo sapiens) (UniProt P54646+O43741+P54619+Q9UGJ0+Q9Y478+Q13131+Q9UGI9). Description: AMP-dependent Kinase enzyme assay. An in vitro enzyme assay that detects ADP turnover that is directly proportional to AMPK activity. This uses naive AMPK that is activated during the assay with MK-8722. The format is functional. To be noted: 30 µM.
Assay [4] addresses Sialic acid-binding Ig-like lectin 9 (Homo sapiens) (UniProt Q9Y336). As to the kind of experiment: Hs-Siglec9 ALPHAscreen SOP 20170721. To be noted: 10 µM.
The test system of assay [5] is Trypanosoma cruzi. Description: Trypanosoma cruzi phosphomannomutase and mannose-1-phosphate guanylyltransferase assay. It is filed as functional. To be noted: 10 µM.
The target in assay [6] is T2, Arginase-2, mitochondrial (Homo sapiens) (UniProt P78540).
T2 sequence (whole entry): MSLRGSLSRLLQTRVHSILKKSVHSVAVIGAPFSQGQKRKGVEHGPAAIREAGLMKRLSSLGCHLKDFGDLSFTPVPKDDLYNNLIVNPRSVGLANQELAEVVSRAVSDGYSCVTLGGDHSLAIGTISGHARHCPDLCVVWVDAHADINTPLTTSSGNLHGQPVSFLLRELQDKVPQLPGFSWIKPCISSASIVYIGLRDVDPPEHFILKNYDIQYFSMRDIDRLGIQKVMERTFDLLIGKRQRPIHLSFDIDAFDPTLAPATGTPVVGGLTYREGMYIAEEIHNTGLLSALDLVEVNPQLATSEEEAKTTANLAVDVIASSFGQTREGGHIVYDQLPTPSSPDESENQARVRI
As to the kind of experiment: in vitro enzyme assay to detect the production of urea directly proportional to the activity of Arginase II. Note: in the data most compounds retested in dose-response had high values. The format is functional. To be noted: 33.3 µM.

The target in assay [7] is T3, Proteasome subunit beta (Trypanosoma cruzi) (UniProt O96673).
T3 sequence (whole entry): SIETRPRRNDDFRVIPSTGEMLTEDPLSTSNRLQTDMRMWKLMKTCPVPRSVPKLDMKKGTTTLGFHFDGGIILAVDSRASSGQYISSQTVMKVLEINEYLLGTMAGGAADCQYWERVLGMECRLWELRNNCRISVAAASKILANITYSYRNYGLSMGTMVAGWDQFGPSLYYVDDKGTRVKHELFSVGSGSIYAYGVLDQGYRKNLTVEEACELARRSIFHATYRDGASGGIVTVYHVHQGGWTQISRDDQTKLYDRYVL
Description: Trypanosoma cruzi proteasome chymotrypsin-like activity (TcProtChymo) assay. Note: in the data most compounds retested in dose-response had high values. The format is functional. To be noted: 9.37 µM.

The species entered for assay [8] is Homo sapiens. As to the kind of experiment: To identify inhibition of the IFN signalling (Jak-Stat) pathway via expression of an eGFP reporter gene under the control of an IFN-stimulated response element (ISRE) containing MxA promoter. The following applies: 30 µM. It is filed as functional. Background: A reporter such as luciferase makes a cellular process visible.

The target of assay [9] is T4, Tyrosyl-tRNA synthetase, putative (Trypanosoma cruzi (strain CL Brener)) (UniProt Q4DSP6).
T4 sequence (whole entry): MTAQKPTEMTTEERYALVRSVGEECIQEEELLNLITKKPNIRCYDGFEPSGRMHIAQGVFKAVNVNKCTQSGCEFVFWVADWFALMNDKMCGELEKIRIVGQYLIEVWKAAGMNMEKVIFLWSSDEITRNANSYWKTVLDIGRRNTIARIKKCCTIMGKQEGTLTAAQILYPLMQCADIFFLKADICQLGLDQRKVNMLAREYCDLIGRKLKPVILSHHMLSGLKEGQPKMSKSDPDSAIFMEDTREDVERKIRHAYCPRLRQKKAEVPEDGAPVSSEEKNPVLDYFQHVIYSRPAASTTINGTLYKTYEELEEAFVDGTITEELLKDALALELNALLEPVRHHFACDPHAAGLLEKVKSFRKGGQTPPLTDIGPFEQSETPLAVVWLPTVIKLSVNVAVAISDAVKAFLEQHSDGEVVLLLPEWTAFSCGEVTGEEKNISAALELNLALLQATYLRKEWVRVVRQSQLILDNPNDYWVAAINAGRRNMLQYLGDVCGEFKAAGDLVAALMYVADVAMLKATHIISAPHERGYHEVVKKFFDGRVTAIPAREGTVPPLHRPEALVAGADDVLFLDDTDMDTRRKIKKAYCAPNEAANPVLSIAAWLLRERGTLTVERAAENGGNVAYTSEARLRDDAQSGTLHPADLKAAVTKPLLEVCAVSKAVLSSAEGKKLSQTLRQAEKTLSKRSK
As to the kind of experiment: Trypanosoma cruzi tyrosyl tRNA synthetase (TcYRS) _High Tyrosine SOP. Note: in the data most compounds retested in dose-response had high values. To be noted: 30 µM. The format is functional.

Assay [10] addresses T4, Tyrosyl-tRNA synthetase, putative (Trypanosoma cruzi (strain CL Brener)). Description: Trypanosoma cruzi tyrosyl tRNA synthetase (TcYRS) SOP. The format is functional. The following applies: 30 µM.
Assay [11] addresses Chromo domain-containing protein 1 (Saccharomyces cerevisiae (strain ATCC 204508 / S288c) (Baker's yeast)) (UniProt P32657). As to the kind of experiment: ScCHD-1 Enzyme Inhibition Assay. Note: in the data most compounds retested in dose-response had high values. The format is functional. The following applies: 30 µM.

SMILES strings stand for the structures. For part of these data: Measured potencies and affinities stand elsewhere.

Protein translocase subunit SecA (Escherichia coli (strain K12)), sequence (P10408 whole entry): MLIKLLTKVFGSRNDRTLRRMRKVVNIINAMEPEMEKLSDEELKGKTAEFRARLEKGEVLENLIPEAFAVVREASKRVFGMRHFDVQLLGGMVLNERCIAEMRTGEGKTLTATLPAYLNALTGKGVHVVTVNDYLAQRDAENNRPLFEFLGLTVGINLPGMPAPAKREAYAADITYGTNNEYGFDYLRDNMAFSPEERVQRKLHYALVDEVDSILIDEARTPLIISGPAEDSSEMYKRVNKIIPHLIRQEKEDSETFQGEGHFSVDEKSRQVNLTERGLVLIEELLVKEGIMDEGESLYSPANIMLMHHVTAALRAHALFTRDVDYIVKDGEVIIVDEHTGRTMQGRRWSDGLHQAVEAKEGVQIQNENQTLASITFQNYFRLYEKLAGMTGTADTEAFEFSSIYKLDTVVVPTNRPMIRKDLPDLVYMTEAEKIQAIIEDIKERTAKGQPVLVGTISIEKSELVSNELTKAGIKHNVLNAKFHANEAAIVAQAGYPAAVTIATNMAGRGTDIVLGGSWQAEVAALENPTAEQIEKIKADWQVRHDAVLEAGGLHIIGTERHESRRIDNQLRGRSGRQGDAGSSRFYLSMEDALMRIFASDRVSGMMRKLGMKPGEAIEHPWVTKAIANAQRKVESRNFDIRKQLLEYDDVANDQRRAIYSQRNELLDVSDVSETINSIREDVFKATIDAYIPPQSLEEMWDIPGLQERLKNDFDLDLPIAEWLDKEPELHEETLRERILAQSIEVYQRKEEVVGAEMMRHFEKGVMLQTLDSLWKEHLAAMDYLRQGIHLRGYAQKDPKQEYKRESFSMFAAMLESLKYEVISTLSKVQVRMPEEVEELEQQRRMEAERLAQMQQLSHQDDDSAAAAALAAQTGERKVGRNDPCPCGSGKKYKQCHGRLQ
Sialic acid-binding Ig-like lectin 9 (Homo sapiens), sequence (Q9Y336 whole entry): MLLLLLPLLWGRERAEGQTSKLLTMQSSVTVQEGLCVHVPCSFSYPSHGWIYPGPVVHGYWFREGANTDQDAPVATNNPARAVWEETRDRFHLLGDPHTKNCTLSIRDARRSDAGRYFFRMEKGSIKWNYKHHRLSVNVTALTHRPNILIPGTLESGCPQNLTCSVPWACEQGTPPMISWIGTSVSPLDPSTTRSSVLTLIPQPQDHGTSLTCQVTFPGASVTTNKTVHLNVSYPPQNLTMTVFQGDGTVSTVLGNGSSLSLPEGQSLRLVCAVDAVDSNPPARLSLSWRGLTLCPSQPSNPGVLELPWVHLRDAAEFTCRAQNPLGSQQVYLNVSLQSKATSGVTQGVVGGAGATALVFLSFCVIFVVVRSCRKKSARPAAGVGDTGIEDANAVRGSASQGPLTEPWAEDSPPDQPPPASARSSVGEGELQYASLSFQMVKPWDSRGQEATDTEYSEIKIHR
Chromo domain-containing protein 1 (Saccharomyces cerevisiae (strain ATCC 204508 / S288c) (Baker's yeast)), sequence (P32657 whole entry, the tested form may be a part): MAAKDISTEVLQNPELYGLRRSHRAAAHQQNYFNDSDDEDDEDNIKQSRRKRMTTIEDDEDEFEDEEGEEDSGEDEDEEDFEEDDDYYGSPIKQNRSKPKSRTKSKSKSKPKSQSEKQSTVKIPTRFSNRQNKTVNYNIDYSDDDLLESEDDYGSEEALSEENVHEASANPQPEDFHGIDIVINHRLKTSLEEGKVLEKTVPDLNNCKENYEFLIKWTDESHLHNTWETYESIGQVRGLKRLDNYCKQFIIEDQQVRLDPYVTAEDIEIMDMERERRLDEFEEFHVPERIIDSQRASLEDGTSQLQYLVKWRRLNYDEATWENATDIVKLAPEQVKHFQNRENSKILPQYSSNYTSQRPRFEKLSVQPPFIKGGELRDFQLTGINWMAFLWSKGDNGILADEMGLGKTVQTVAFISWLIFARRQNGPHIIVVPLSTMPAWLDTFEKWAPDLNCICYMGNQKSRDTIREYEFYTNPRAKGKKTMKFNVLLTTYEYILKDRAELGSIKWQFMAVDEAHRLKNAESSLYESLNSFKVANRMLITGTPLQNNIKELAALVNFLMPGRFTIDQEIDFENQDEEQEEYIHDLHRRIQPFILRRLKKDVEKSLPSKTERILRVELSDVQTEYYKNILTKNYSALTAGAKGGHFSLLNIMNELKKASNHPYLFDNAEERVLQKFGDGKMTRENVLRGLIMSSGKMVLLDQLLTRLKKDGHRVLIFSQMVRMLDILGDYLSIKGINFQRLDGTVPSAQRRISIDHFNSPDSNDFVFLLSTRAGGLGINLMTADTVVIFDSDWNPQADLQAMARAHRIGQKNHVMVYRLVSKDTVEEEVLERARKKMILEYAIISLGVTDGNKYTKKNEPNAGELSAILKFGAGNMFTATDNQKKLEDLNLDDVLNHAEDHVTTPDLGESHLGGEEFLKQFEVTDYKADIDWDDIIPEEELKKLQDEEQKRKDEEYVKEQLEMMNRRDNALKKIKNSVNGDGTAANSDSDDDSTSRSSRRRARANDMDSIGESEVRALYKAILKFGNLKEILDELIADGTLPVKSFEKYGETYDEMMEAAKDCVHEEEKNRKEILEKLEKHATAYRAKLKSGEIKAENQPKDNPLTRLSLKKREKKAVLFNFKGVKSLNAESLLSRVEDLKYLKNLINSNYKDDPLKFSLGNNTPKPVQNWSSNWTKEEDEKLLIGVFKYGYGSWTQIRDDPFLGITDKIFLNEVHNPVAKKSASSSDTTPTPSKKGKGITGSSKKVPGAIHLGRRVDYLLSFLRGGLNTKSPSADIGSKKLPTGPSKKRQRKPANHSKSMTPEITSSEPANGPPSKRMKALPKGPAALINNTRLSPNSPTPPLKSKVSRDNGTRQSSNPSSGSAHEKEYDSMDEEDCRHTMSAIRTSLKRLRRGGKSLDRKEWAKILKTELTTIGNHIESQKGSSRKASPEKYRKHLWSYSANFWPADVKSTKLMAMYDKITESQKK

Regarding `COc1cccc(OCC2CCCN(C3CCN(C(C)=O)CC3)C2)c1` (centres undefined), the Percent Effect in assay [1] is -0.921%; in [2], 5.41%; in assay [3] it was 0.304%; in assay [4] it was -4.78%; in assay [5] it was -3.67%; in assay [6] it was 1.43%. In addition, the Percent Effect in assay [7] was 18.4%; in assay [8] it was -5.82%; in [9], 4.76%; in [10] it was 12.2%; in assay [11], -2.6%.

As to `CCN(CC1CCCO1)C(=O)Nc1cc(OC)c(OC)cc1C` (centres undefined), the Percent Effect in assay [1] was -8.28%; in assay [2], 27.9%; in assay [3] it was -14.4%; in assay [4], 12.7%; in assay [5] it was 4.06%; in assay [6] it was -2.28%. Moreover, the Percent Effect in assay [7] was 9.26%; in [8], -8.32%; in assay [9] it was 8.37%; in [10] it was 21.5%; in [11], -9.07%.

On to `Cc1ncsc1C(=O)NCCOc1ncc(Cl)cc1Cl`, for which the Percent Effect in [1] is -6.27%; in assay [2], 5.41%; in assay [3], 1.84%; in [4], 0.223%; in assay [5], 0.977%; in assay [6] it was 4.17%. Besides, the Percent Effect was 11.1% in assay [7]; 25.4% in assay [8]; 10.9% in assay [9]; 11% in assay [10]; -5.96% in [11].

For the compound `CNc1cc2c(nn1)CCN(C(=O)C1CCCc3ccccc31)C2` (centres undefined), the Percent Effect was -1.49% in assay [1]; 7.59% in [2]; -8.51% in assay [3]; 1.73% in assay [4]; -4.44% in assay [5]; 4.18% in [6]. The Percent Effect is -2.38% in [7]; 8.64% in [8]; 5.42% in [9]; 3.8% in assay [10]; -3.47% in [11].

Regarding `COc1ccccc1C(O)CNCc1c(C(C)C)nn(C)c1N(C)C` (centres undefined), the Percent Effect in assay [1] is -5.07%; in assay [2], 15.6%; in [3] it was -1.45%; in assay [4] it was 1.4%; in assay [5] it was 1.31%; in assay [6] it was 1.07%. For the same compound, the Percent Effect in assay [7] is 4.9%; in assay [8] it was -5.4%; in assay [9] it was 11.7%; in [10] it was 14.6%; in assay [11] it was -10.1%.

As to `COc1ccc(OCC(=O)NC(C)c2ccc(F)cc2)c(C(=O)O)c1` (centres undefined), the Percent Effect in assay [1] is -5.45%; in [2], 5.41%; in assay [3], 1.14%; in [4], 2.91%; in assay [5], 2.05%; in assay [6] it was 5.21%. The Percent Effect was 0.944% in [7]; -0.568% in assay [8]; 4.3% in assay [9]; 13.6% in assay [10]; -5.02% in [11].

For `Cc1cc(C)n(CC2CCCN2C(=O)c2ccc3[nH]nnc3c2)n1` (centres undefined), the Percent Effect is -4.12% in assay [1]; 5.48% in assay [2]; 5.75% in assay [3]; 0.134% in assay [4]; -2.35% in assay [5]; 5.46% in assay [6]. The Percent Effect in assay [7] was 14.4%; in assay [8], 4.89%; in [9] it was 1.07%; in [10], 10%; in [11], -3.11%.

For the compound `COc1ccc(Br)c(C(=O)NCC2CCN(C(=O)c3ccoc3)CC2)c1`, the Percent Effect is -6.69% in assay [1]; 5.48% in assay [2]; 7.36% in [3]; -0.134% in [4]; 0.783% in [5]; 3.18% in [6]. The Percent Effect in assay [7] was 12.4%; in assay [8], 7.16%; in assay [9] it was 5.38%; in assay [10] it was 17.5%; in assay [11] it was -6.16%.

With `COc1c(C2CCCN2C(=O)c2ccnc(N(C)C)c2)c(C)nn1C` (centres undefined), the Percent Effect is -4.71% in assay [1]; 5.2% in assay [2]; 4.01% in [3]; 13.2% in assay [4]; -4.21% in assay [5]; 2.74% in [6]. The Percent Effect in [7] is 5.58%; in assay [8] it was 14%; in [9], 4.76%; in [10], 7.06%; in assay [11], -20%.

The values above are taken from ChEMBL document CHEMBL3988442, “University of Dundee, Small-Polar-MMV Screening Library” (2021).
